PubChem BioAssay
For some assays here: Measured potencies and affinities stand elsewhere. Calls of active or inactive are those of the source. Unless noted, the rule behind the calls is not given here.

How the values were obtained:
[1] = antimalarial activity against Dd2 strain (AID 2302;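 active = growth inhibition above 50% at the single 2 µM test dose, taken to imply half-maximal potency below 2 µM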;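 note: 0% = DMSO untreated growth and 100% = chloroquine plus artemisinin killed control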); conditions: P. falciparum Dd2 in RBCs, LDH growth readout, 72 h; at 2 µM; hits give high values
[2] = HepG2 cytotoxicity, primary screen, cytotoxicity control for P. falciparum antimalarial project, cell-based, ATP luminescence (AID 2303;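 active = inhibition above 50%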;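 note: 0% = DMSO wells and 100% = digitonin-killed cells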); conditions: HepG2 viability, 24-48 h, at 10 µM, hits give high values
[3] = target: L-lactate dehydrogenase (Plasmodium falciparum (isolate CDC / Honduras)) (UniProt Q27743); assay: PfLDH activity inhibition – cell lysate, 3D7 strain, counter-screen for P. falciparum growth inhibition project (AID 2304);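 note: 0% = vehicle and 100% = reference inhibitor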; conditions: P. falciparum 3D7 crude extract, LDH APAD/NBT absorbance; at 2 µM; hits give high values
[4] = inhibition of 3D7 malaria parasite growth – strain 3D7 (AID 2306);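 note: 0% = DMSO wells and 100% = chloroquine plus artemisinin control wells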; conditions: P. falciparum 3D7 erythrocytic growth, LDH absorbance, 72 h; at 2 µM; hits give high values
[5] = target: Calcium-dependent protein kinase 1 (Plasmodium falciparum (isolate 3D7)) (UniProt P62344); assay: PfCDPK1 kinase inhibitors, biochemical, TCAMS library (AID 1159585; cut-off not given, nearly all actives have IC50 up to about 0.98 µM;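 note: inhibitors leave more ATP so luminescence rises with inhibition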); conditions: recombinant PfCDPK1, Kinase-Glo ATP depletion luminescence
[6] = target: Plasmodium falciparum protein kinase 6 (PK6, PF3D7_1337100) (UniProt Q8IDW1); assay: PfPK6 kinase inhibitors, biochemical, TCAMS library (AID 1159586); conditions: recombinant PfPK6, Kinase-Glo ATP depletion luminescence
[7] = target: Protein kinase 7 (PK7), Plasmodium falciparum 3D7 (PF3D7_0213400) (UniProt Q7YTF7); assay: inhibition of Plasmodium PK7 catalytic activity – biochemical, TCAMS antimalarial set, Kinase-Glo luminescence (AID 1159587); conditions: recombinant PfPK7, Kinase-Glo ATP depletion luminescence
[8] = target: Calcium-dependent protein kinase 4 (Plasmodium falciparum (isolate 3D7)) (UniProt Q8IBS5); assay: PfCDPK4 kinase inhibitors, biochemical, TCAMS library (AID 1159588; cut-off not given, nearly all actives have IC50 up to about 0.91 µM); conditions: recombinant PfCDPK4, Kinase-Glo ATP depletion luminescence
Chain of Calcium-dependent protein kinase 4 (Plasmodium falciparum (isolate 3D7)) (Q8IBS5 whole entry, looked up): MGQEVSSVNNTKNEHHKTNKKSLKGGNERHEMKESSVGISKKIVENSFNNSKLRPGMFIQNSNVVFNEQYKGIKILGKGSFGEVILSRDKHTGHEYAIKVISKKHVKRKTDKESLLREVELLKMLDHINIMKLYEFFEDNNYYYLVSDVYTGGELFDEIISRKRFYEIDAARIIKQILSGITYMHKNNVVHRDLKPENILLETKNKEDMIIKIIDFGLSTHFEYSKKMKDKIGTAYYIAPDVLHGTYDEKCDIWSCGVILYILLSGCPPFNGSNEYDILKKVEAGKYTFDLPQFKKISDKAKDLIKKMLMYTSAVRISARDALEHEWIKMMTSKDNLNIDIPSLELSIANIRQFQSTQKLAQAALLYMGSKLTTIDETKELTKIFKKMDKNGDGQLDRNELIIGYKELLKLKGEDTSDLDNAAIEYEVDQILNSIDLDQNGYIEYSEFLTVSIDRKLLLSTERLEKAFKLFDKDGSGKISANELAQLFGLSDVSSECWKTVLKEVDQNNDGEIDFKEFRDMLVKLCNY

Chain of Calcium-dependent protein kinase 1 (Plasmodium falciparum (isolate 3D7)) (P62344 whole entry, looked up): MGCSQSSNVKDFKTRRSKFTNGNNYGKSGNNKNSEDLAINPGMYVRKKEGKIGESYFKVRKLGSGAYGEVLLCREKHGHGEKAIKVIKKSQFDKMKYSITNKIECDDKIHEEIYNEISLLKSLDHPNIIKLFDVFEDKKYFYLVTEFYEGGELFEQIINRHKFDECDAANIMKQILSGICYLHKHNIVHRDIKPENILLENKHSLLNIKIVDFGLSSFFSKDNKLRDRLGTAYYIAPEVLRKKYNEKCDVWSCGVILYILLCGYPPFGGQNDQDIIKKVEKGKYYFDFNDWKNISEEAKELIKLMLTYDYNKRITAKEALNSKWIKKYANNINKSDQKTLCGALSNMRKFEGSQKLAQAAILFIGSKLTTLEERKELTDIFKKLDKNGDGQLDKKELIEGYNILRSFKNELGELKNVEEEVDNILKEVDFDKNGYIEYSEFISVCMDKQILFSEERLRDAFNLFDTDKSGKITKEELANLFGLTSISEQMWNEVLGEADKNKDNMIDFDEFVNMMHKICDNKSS
Chain of Protein kinase 7 (PK7), Plasmodium falciparum 3D7 (PF3D7_0213400) (Q7YTF7 1-343): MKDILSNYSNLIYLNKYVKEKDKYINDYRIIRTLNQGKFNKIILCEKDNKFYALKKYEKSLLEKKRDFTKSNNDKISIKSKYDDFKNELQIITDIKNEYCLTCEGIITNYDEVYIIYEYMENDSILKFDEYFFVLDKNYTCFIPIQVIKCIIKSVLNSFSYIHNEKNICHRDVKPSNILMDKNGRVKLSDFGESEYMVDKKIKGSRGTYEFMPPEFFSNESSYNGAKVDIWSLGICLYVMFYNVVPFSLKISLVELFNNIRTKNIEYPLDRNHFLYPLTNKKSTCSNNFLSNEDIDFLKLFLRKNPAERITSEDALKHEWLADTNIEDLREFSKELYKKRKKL
Chain of L-lactate dehydrogenase (Plasmodium falciparum (isolate CDC / Honduras)) (Q27743 whole entry, looked up): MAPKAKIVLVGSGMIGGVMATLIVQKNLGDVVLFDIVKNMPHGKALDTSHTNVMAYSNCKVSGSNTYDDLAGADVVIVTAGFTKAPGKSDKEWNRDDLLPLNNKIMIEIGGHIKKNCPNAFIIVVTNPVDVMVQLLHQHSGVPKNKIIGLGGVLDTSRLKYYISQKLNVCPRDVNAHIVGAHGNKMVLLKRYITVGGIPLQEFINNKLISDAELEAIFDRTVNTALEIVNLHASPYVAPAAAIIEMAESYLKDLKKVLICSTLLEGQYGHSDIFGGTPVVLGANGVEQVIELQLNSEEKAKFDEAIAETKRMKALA
Chain of Plasmodium falciparum protein kinase 6 (PK6, PF3D7_1337100) (Q8IDW1 1-305): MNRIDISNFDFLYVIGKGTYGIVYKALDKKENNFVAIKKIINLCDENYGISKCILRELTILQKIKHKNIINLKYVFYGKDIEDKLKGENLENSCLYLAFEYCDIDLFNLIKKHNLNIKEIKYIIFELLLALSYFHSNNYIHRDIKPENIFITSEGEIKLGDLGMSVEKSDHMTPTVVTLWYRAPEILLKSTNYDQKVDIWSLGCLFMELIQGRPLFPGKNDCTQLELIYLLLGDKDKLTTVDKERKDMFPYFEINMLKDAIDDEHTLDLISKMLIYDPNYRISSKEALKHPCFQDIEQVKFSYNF

Cc1cc2nc(-c3ccc(OCC(=O)NCc4cccc(C(F)(F)F)c4)cc3)[nH]c2cc1C
active: growth inhibition [4] 94%
inactive: growth inhibition [1] 1% | inhibition [2] 4% | inhibition [3] -4% | outcome [5] | outcome [6] | outcome [7] | outcome [8]

CCCNCc1ccc(-c2ccc(CN(C(=O)c3nn(-c4ccccc4)nc3C)C3CC3)cc2)nc1
active: growth inhibition [4] 101%
inactive: growth inhibition [1] -3% | inhibition [2] 23% | inhibition [3] -2% | outcome [5] | outcome [6] | outcome [7] | outcome [8]

CCc1cn(C)c2c(N3CCCC3=O)cc(C(=O)N[C@@H](Cc3ccccc3)[C@H](O)CNC(C)(C)c3cccc(OC)c3)cc12
active: growth inhibition [1] 99% | growth inhibition [4] 95%
inactive: inhibition [2] 9% | inhibition [3] -1% | outcome [5] | outcome [6] | outcome [7] | outcome [8]

CCc1sc(N2CCN(C)CC2)nc1C(=O)NCCc1ccc(Cl)c(Cl)c1
inactive: growth inhibition [1] 49% | inhibition [2] 5% | inhibition [3] 5% | outcome [5] | outcome [6] | outcome [7] | outcome [8]
active: growth inhibition [4] 92%

COc1ccc(NC(=O)[C@H](Cc2ccccc2)Nc2cc(C)nc(NCCc3cccs3)n2)cc1
active: growth inhibition [1] 83% | growth inhibition [4] 100%
inactive: inhibition [2] 12% | inhibition [3] -2% | outcome [5] | outcome [6] | outcome [7] | outcome [8]

CC(CN(C)C)C(=O)Nc1ccc(-c2ccc(-c3nc4ccc(C(F)(F)F)cc4[nH]3)cc2)cc1 (stereo not given)
active: growth inhibition [1] 93% | growth inhibition [4] 101%
inactive: inhibition [2] 14% | inhibition [3] 2% | outcome [5] | outcome [6] | outcome [7] | outcome [8]

O=C(Nc1cccc(-c2nn3ncccc3c2-c2ccnc(Nc3cccc(C(F)(F)F)c3)n2)c1)c1c(F)cccc1F
active: growth inhibition [1] 68% | growth inhibition [4] 97%
inactive: inhibition [2] 49% | inhibition [3] -2% | outcome [5] | outcome [6] | outcome [7] | outcome [8]

CCCCOc1cc(C)nc2ccc(NC(=O)COCC(=O)Nc3ccc4nc(C)cc(OCCCC)c4c3)cc12
active: growth inhibition [4] 90%
inactive: growth inhibition [1] 28% | inhibition [2] -11% | inhibition [3] -3% | outcome [5] | outcome [6] | outcome [7] | outcome [8]

O=C(CCCCCNC(=O)c1ccc(O)c(-c2ccc(Cl)c(Cl)c2)c1)NCc1cccc2ccccc12
active: growth inhibition [4] 99%
inactive: growth inhibition [1] 15% | inhibition [2] 2% | inhibition [3] -2% | outcome [5] | outcome [6] | outcome [7] | outcome [8]

O=C(NCC1CC1)C1CCN(C(c2ccccc2)c2nc3ccccc3s2)CC1 (stereo not given)
inactive: growth inhibition [1] 49% | inhibition [2] -3% | inhibition [3] 8% | outcome [5] | outcome [6] | outcome [7] | outcome [8]
active: growth inhibition [4] 92%

O=S(=O)(NCCN1CCCC1)c1cccc(-c2cccc(CNCc3ccsc3)c2)c1
inactive: inhibition [3] 6% | outcome [5] | outcome [6] | outcome [7] | outcome [8]
active: growth inhibition [1] 55% | inhibition [2] 69% | growth inhibition [4] 101%

CCCN(CCC)CCCNc1ccc(C(=O)Nc2ccc(C(C)C)cc2)cc1[N+](=O)[O-]
inactive: growth inhibition [1] 38% | inhibition [2] 17% | inhibition [3] -8% | outcome [5] | outcome [6] | outcome [7] | outcome [8]
active: growth inhibition [4] 98%

COc1cccc(C=CC(=O)N(CCN)Cc2ccccc2)c1
inactive: growth inhibition [1] -4% | inhibition [2] -14% | inhibition [3] -3% | outcome [5] | outcome [6] | outcome [7] | outcome [8]
active: growth inhibition [4] 99%

CCOC(=O)c1cn(CC)c2cc(N3CCCCCC3)c(F)cc2c1=O
active: growth inhibition [1] 89% | growth inhibition [4] 94%
inactive: inhibition [2] -2% | inhibition [3] 3% | outcome [5] | outcome [6] | outcome [7] | outcome [8]

O=C(/C=C/c1ccc(Cl)c(Cl)c1)NCCCCCN1CCCC(CNC(=O)c2sc3ccccc3c2Cl)C1 (stereo not given)
inactive: growth inhibition [1] -3% | inhibition [2] 42% | inhibition [3] 4% | outcome [5] | outcome [6] | outcome [7] | outcome [8]
active: growth inhibition [4] 98%

CC(=O)Oc1c(C(=O)C2CCC(C(C)(C)C)CC2)c(OC(C)=O)c2ccccc2c1OC(C)=O (stereo not given)
inactive: inhibition [2] 9% | inhibition [3] 2% | outcome [5] | outcome [6] | outcome [7] | outcome [8]
active: growth inhibition [1] 96% | growth inhibition [4] 96%

O=S(=O)(NCCN1CCCC1)c1cccc(-c2cccc(CNCCc3cccs3)c2)c1
active: growth inhibition [4] 102%
inactive: growth inhibition [1] 45% | inhibition [2] 30% | inhibition [3] 0% | outcome [5] | outcome [6] | outcome [7] | outcome [8]

CC(=O)N1c2ccccc2C(C)=CC1(C)C
inactive: growth inhibition [1] 11% | inhibition [2] 3% | inhibition [3] 1% | outcome [5] | outcome [6] | outcome [7] | outcome [8]
active: growth inhibition [4] 97%

Oc1ccc2[nH]c(-c3cccc(F)c3)nc2c1CN1CCC(N2CCCC2)CC1
active: growth inhibition [1] 54% | growth inhibition [4] 100%
inactive: inhibition [2] 0% | inhibition [3] -6% | outcome [5] | outcome [6] | outcome [7] | outcome [8]

CC(C)CNCc1cccc(-c2ccccc2CNC2CCN(Cc3ccccc3)CC2)c1
inactive: growth inhibition [1] 39% | inhibition [2] 25% | inhibition [3] -6% | outcome [5] | outcome [6] | outcome [7] | outcome [8]
active: growth inhibition [4] 100%

O=C(Nc1cc(Cl)cc(Cl)c1)c1cnn(-c2ccc(F)cc2)c1C1CCNCC1
active: growth inhibition [4] 90%
inactive: growth inhibition [1] -1% | inhibition [2] 13% | inhibition [3] -2% | outcome [5] | outcome [6] | outcome [7] | outcome [8]

N#Cc1ccc(N[C@@H](CC2CCCCC2)C(=O)NCc2cc(Cl)cc(Cl)c2)c2ccccc12
active: growth inhibition [1] 88% | growth inhibition [4] 94%
inactive: inhibition [2] 34% | inhibition [3] 0% | outcome [5] | outcome [6] | outcome [7] | outcome [8]

Cc1cc(OCCCN2CCC(NS(=O)(=O)c3ccc(C(F)(F)F)cc3)CC2)c2ccccc2n1
inactive: growth inhibition [1] 24% | inhibition [2] 12% | inhibition [3] 1% | outcome [5] | outcome [6] | outcome [7] | outcome [8]
active: growth inhibition [4] 95%

CC(=O)N1N=C(c2ccc(F)cc2)Sc2c1nc(C1CCCCC1)n2C(C)=O
active: growth inhibition [4] 92%
inactive: growth inhibition [1] 9% | inhibition [2] 4% | inhibition [3] 4% | outcome [5] | outcome [6] | outcome [7] | outcome [8]

CCN1CCc2c1cc(C(=O)N[C@@H](Cc1ccccc1)[C@H](O)CNC(C)(C)c1cccc(C(F)(F)F)c1)cc2N1CCCCS1(=O)=O
inactive: inhibition [2] 6% | inhibition [3] -1% | outcome [5] | outcome [6] | outcome [7] | outcome [8]
active: growth inhibition [1] 99% | growth inhibition [4] 100%

CC(CCNc1c2ccccc2nc2ccccc12)N1CCN(C)CC1 (stereo not given)
inactive: growth inhibition [1] -2% | inhibition [2] 25% | inhibition [3] 5% | outcome [5] | outcome [6] | outcome [7] | outcome [8]
active: growth inhibition [4] 101%

O=C(/C=C/c1c(Cl)cccc1Cl)NC1CCC(CN2CCC(Cc3cc4ccccc4[nH]3)CC2)CC1 (stereo not given)
active: inhibition [2] 97% | growth inhibition [4] 91%
inactive: growth inhibition [1] 17% | inhibition [3] -1% | outcome [5] | outcome [6] | outcome [7] | outcome [8]

COc1ccc2nccc([C@@H](O)CN3CCC(NCCOc4cc(F)cc(F)c4)CC3)c2c1
active: growth inhibition [1] 86% | growth inhibition [4] 101%
inactive: inhibition [2] 10% | inhibition [3] -3% | outcome [5] | outcome [6] | outcome [7] | outcome [8]

CCc1nc2nc(C)cc(Nc3cc(C)cc(C)c3)n2n1
inactive: inhibition [2] 21% | inhibition [3] 7% | outcome [5] | outcome [6] | outcome [7] | outcome [8]
active: growth inhibition [1] 96% | growth inhibition [4] 96%

O=C(Nc1cccc(OC2CCN(Cc3ccccc3)CC2)c1)c1ccc(Cl)c(Cl)c1
active: growth inhibition [4] 101%
inactive: growth inhibition [1] 45% | inhibition [2] 16% | inhibition [3] -4% | outcome [5] | outcome [6] | outcome [7] | outcome [8]

c1cc(CN2CCCCC2)cc(-c2ccc(-c3nc4ccccc4[nH]3)s2)c1
inactive: inhibition [2] 11% | inhibition [3] 2% | outcome [5] | outcome [6] | outcome [7] | outcome [8]
active: growth inhibition [1] 100% | growth inhibition [4] 101%

O=C(NC1CCCCC1)N(Cc1cccc(-c2ccc(CNCCc3ccccc3)cc2)c1)C1CCN(Cc2ccccc2)CC1
active: growth inhibition [1] 93% | inhibition [2] 61% | growth inhibition [4] 93%
inactive: inhibition [3] 4% | outcome [5] | outcome [6] | outcome [7] | outcome [8]

CC(C)(C)OC(=O)NCC(=O)N(Cc1ccccc1)Cc1ccccc1
active: growth inhibition [1] 93% | growth inhibition [4] 97%
inactive: inhibition [2] -10% | inhibition [3] 2% | outcome [5] | outcome [6] | outcome [7] | outcome [8]

CCc1cn2c3c(cc(C(=O)N[C@@H](Cc4ccccc4)[C@H](O)CNC4CCOCC4)cc13)N(C)S(=O)(=O)C2
active: growth inhibition [1] 98% | growth inhibition [4] 99%
inactive: inhibition [2] 13% | inhibition [3] -1% | outcome [5] | outcome [6] | outcome [7] | outcome [8]

CCCCN1CC[C@@H](CCC(O)c2cc(OCCC)nc3ccc(OC)cc23)[C@@H](CC)C1 (stereo not given in full)
inactive: inhibition [2] 23% | inhibition [3] -4% | outcome [5] | outcome [6] | outcome [7] | outcome [8]
active: growth inhibition [1] 99% | growth inhibition [4] 100%

NC(=O)c1c(Cl)nc2ccccc2c1Cl
inactive: growth inhibition [1] -2% | inhibition [2] 2% | inhibition [3] -2% | outcome [5] | outcome [6] | outcome [7] | outcome [8]
active: growth inhibition [4] 91%

CCCCCCCCCN(CCC)C(=O)[C@@H]1OC(C(=O)OC(c2ccccc2)c2ccccc2)=C[C@H](NC(=O)OC(C)(C)C)[C@H]1NC(C)=O
inactive: growth inhibition [1] 49% | inhibition [2] 0% | inhibition [3] -1% | outcome [5] | outcome [6] | outcome [7] | outcome [8]
active: growth inhibition [4] 91%

CC(=O)Nc1ccc(C(=O)Nc2cccc(-c3ccc(-c4nc5ccc(F)cc5[nH]4)s3)c2)cn1
active: growth inhibition [1] 97% | growth inhibition [4] 101%
inactive: inhibition [2] 33% | inhibition [3] 3% | outcome [5] | outcome [6] | outcome [7] | outcome [8]

NC1=NC(c2ccccc2)(c2ccccc2)C(=O)N1Cc1ccccc1Br
active: growth inhibition [4] 93%
inactive: growth inhibition [1] 38% | inhibition [2] 36% | inhibition [3] 4% | outcome [5] | outcome [6] | outcome [7] | outcome [8]

COc1ccc(-c2nc(NC(=O)Cc3ccc4c(c3)OCCO4)sc2C)cc1
active: growth inhibition [1] 99% | growth inhibition [4] 100%
inactive: inhibition [2] 0% | inhibition [3] 2% | outcome [5] | outcome [6] | outcome [7] | outcome [8]
